CaV13 FRET inh: Disruptors of the CACNA1D IQ motif to Ca2+-dependent inactivation inhibitor domain association, primary screening, Förster resonance energy transfer in intact living …; HEK cells, CFP/YFP FRET ICDI-IQ, plate reader, 10 min; percent FRET-ratio fall versus neutral wells; inhibition, % at 12.3 µM; 340,000 compounds, 0.098% hits;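 active means mean replicate inhibition of at least 30% and at least 1% of replicates passing that level; inconclusive means only one of the two criteria is met; inactive means neither criterion is met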
IDE cell activ: boosts human insulin-degrading enzyme activity in HEK cells | FAbeta-B cleavage, fluorescence polarization; 0% vehicle, 100% cell-free pure enzyme wells | activation, % at 5.96 µM | P14735 | 340,000 compounds, 0.073% hits;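 active means activation above the mean of all tested compounds plus 3 SD, set per screening campaign, cut at about 17% in these data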
IDE inh: cellular human IDE inhibition; HEK cells, FAbetaB cleavage, fluorescence polarization; inhibition, % at 5.59 µM; 320,000 compounds, 0.41% hits;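 active means percent inhibition above the average of all tested compounds plus 3 SD, set per screening campaign, cut at about 16% in these data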;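 further: IDE supplied by intact live HEK cells; FP after avidin binding of uncleaved biotin substrate so inhibition keeps polarization high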
PfM18AAP inh-1: PfM18AAP enzyme inhibition. recombinant PfM18AAP, H-Glu-NHMec fluorogenic cleavage. inhibition, % at 7.35 µM. AID 1822. 290,000 compounds, 1.2% hits;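 active means inhibition above the campaign mean inhibition over all tested compounds plus 3 SD, cut at about 28% in these data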
ALR H2O2 inh: blocks human ALR sulfhydryl oxidase activity | 290,000 compounds, 3.8% hits | inhibition, % (concentration not given with the values) | purified ALR, DTT oxidation, H2O2 HRP-luminol luminescence | AID 485317;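 active means mean replicate inhibition above about 79%, with every replicate also reaching it, limit read from the data; inconclusive means only one of the two criteria met; inactive means mean below limit and not every replicate reaching it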
PolyA inhibitor: yeast polyadenylation inhibition; S. cerevisiae SKY197-pL101 polyadenylation reporter, beta-gal luminescence; efflux-impaired pdr1/pdr3 knockout yeast; score 100 = 6 SD above DMSO; activity score, % at 12 µM; 300,000 compounds, 0.02% hits; AID 1875;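 active means lowest replicate activity score at least 50, where 100 means six control SD above control mean; inconclusive means lowest score under 50 but half or more replicates reach 50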;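 further: yeast exposed to compound for 9 h at 30 °C; higher score means more reporter readthrough which indicates perturbed polyadenylation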
PfM18AAP inh-2: PfM18AAP inhibition, confirmation; shares compounds with PfM18AAP inh-1; recombinant PfM18AAP, H-Glu-NHMec fluorogenic cleavage; inhibition, % at 7.35 µM; 2,400 compounds, 28% hits; AID 2170;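 active means mean inhibition over replicate wells above the hit cutoff set for the earlier primary screen, cut at about 29% in these data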
CTSL1 confirm: Cathepsin L (human) inhibition, confirmation; shares compounds with PfM18AAP inh-1; purified cathepsin L1, Z-Leu-Arg-MCA fluorescence; inhibition, % at 5.96 µM; 2,400 tested, under 10 active; AID 2178;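 active means average inhibition across replicates above the hit cutoff set in the earlier primary screen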
Each line names hits and unclear results; the compound was inactive in the other large screens (follow-up assays come after a bar, where shown). The list is not random: actives were taken first. Their share in the collection is about 4.1%.

COc1ccc(Cl)cc1NC(=S)Nc1ccccc1C	none
Cc1c(OCC(=O)NC(Cc2ccc(Cl)cc2)C(=O)O)ccc2c3c(c(=O)oc12)CCCC3 (stereo not drawn)	ALR H2O2 inh 97.5 (no result: CaV13 FRET inh)
CCN(CC)c1ccc(N=CN2CCOCC2)cc1	PfM18AAP inh-1 34, ALR H2O2 inh 98 | PfM18AAP inh-2 inactive | CTSL1 confirm inactive
COc1cc(-c2nc3ccccn3c2NCC2CCCO2)ccc1O (stereo not drawn)	PfM18AAP inh-1 32.1, ALR H2O2 inh 98.7 | PfM18AAP inh-2 34.0 | CTSL1 confirm inactive
O=C(CSc1ccc2ccccc2c1)NCCc1ccc(O)c(O)c1	PfM18AAP inh-1 57, ALR H2O2 inh 99 | PfM18AAP inh-2 41 | CTSL1 confirm inactive
NC(=O)C1(N2CCCCC2)CCN(C(=S)Nc2ccc(S(N)(=O)=O)cc2)CC1	PfM18AAP inh-1 33 | PfM18AAP inh-2 inactive | CTSL1 confirm inactive
O=c1c2ccccc2cnn1Cc1n[nH]c(=S)n1-c1ccc(Cl)cc1	PfM18AAP inh-1 35, ALR H2O2 inh inconclusive | PfM18AAP inh-2 inactive | CTSL1 confirm inactive
O=C(OCCN1C(=O)c2ccccc2C1=O)c1ccco1	none
CCOc1cc(C(=S)N2CCCC2)ccc1O	none (no result: ALR H2O2 inh)
O=C(Sc1ccccc1)c1cccc(Cn2cc(C(F)(F)F)ccc2=O)c1	none (no result: IDE cell activ, ALR H2O2 inh)
Cc1ccc(S(=O)(=O)Nn2cnnc2)cc1	PfM18AAP inh-1 65.3 (no result: ALR H2O2 inh) | PfM18AAP inh-2 55.9 | CTSL1 confirm inactive
C[C@H](O)[C@@H]1CN2CCc3c([nH]c4c(-c5ccccc5)cccc34)[C@@H]2C[C@@H]1N(C)C(=O)Nc1ccccc1	none (no result: IDE cell activ, IDE inh, PfM18AAP inh-1, ALR H2O2 inh, PolyA inhibitor)
Cc1oc2c(O)c(O)ccc2c(=O)c1-c1ccc(Cl)cc1	PfM18AAP inh-1 44, ALR H2O2 inh 99 | PfM18AAP inh-2 inactive | CTSL1 confirm inactive
Cc1cccnc1NC(=S)NCCc1ccccc1	PfM18AAP inh-1 42 (no result: ALR H2O2 inh) | PfM18AAP inh-2 inactive | CTSL1 confirm inactive
C=CCNC(=S)NNc1nc2sc3c(c2c(=O)[nH]1)CC(C)(C)OC3	PfM18AAP inh-1 34 | PfM18AAP inh-2 inactive | CTSL1 confirm inactive
CC(=O)c1ccc(NC(=O)C2CCCN2S(=O)(=O)c2ccc(F)cc2)cc1 (stereo not drawn)	none
COc1cccc2c1OCC(C(=O)Nc1nccs1)=C2	none
Cc1cccc(C)c1NC(=O)CSCC(=O)c1ccc(O)c(O)c1	PfM18AAP inh-1 48, ALR H2O2 inh 99 | PfM18AAP inh-2 inactive | CTSL1 confirm inactive
Cc1cc(C)c(NC(=O)C2=COCCO2)c(C)c1	none (no result: PfM18AAP inh-1)
CCOCc1cnc(C)nc1NCC(=O)c1c(C)n(C)c2ccc(OC)cc12	none (no result: IDE inh, ALR H2O2 inh)
CCCCNC(=O)NNc1nc(Cl)cc(C)c1C#N	PfM18AAP inh-1 54, ALR H2O2 inh inconclusive | PfM18AAP inh-2 45 | CTSL1 confirm inactive
CCN1CCN(C(=S)c2ccc(Cl)c(Cl)c2)CC1	PfM18AAP inh-1 45 | PfM18AAP inh-2 inactive | CTSL1 confirm inactive
CNc1nc(NN)nc(Nc2ccccc2)n1	PfM18AAP inh-1 33 | PfM18AAP inh-2 inactive | CTSL1 confirm inactive
O=C(CSc1nc(=O)n(CCCN2CCOCC2)c2c1CCCC2)Nc1cccc([N+](=O)[O-])c1	none (no result: PfM18AAP inh-1)
CC(C)c1ccc(N2C(=O)C(Cl)=C(N3CCOCC3)C2=O)cc1	PfM18AAP inh-1 38.1 | PfM18AAP inh-2 inactive | CTSL1 confirm inactive
CCCP(=O)(CCC)CCP(=O)(c1ccccc1)c1ccccc1	none
CC(=O)Nc1ccc(S(=O)(=O)NCCC(=O)Nc2ccc(C)c(F)c2)cc1	none
CCCCCCN1C=C/C(=C\C=C(C#N)C#N)c2ccccc21	none
Cc1ccc(CNS(=O)(=O)c2ccc3c(c2)n(C)c(=O)n3C)cc1	none
Cc1c(C(=O)c2no[n+]([O-])c2C(=O)c2cnn(C)c2C)cnn1C	PfM18AAP inh-1 59 | PfM18AAP inh-2 77 | CTSL1 confirm inactive

Assay outcomes from PubChem BioAssay.
